Drawing on PubChem BioAssay (EPA / NIEHS), this text covers outcome and AC50 for eight compounds.

Active and inactive are the calls of the source. How the source made its calls: active means hit-call score of the fitted dose curve at least 0.9, where 1 is the maximum; inactive means score below 0.9.

A short description of assay [1]: BSK_LPS_PGE2: BioMAP Diversity Plus: LPS Assay for Prostaglandin E2 (PGE2) Biomarker Activity (AID 2283082). The settings on record: primary human HUVEC with PBMC; actives raise or lower the signal. The method in brief: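 HUVEC plus human PBMC co-culture stimulated with LPS; secreted PGE2 quantified by ELISA 24 h after chemical dosing. Activity fitted bidirectionally against DMSO baseline; parallel SRB staining (0.1% SRB after 10% TCA fixation, 560 nm) flags overt cytotoxicity.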

Read-out in assay [2]: Macrophage colony-stimulating factor (MCSF), CSF1 (gene 1435)
In words: BSK_LPS_MCSF: BioMAP Diversity Plus: LPS Assay for Macrophage colony-stimulating factor (MCSF) Biomarker Activity (AID 2283083). The settings on record: primary human HUVEC with PBMC; actives raise or lower the signal. The method in brief: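 HUVEC + PBMC co-culture (human primary), 24 h post-dose; M-CSF by ELISA; gain/loss of signal fitted bidirectionally vs DMSO baseline.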

Read-out in assay [3]: Tissue Factor, F3 (gene 2152)
The experiment in a line: BSK_LPS_TissueFactor: BioMAP Diversity Plus: LPS Assay for Tissue Factor Biomarker Activity (AID 2283084). The settings on record: primary human HUVEC with PBMC; actives raise or lower the signal. The method in brief:
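HUVEC/PBMC co-culture, LPS-activated; CD142 ELISA read 24 h post-dose; bidirectional curve fit vs DMSO negative control.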

Read-out in assay [4]: Tumor necrosis factor (Homo sapiens) (UniProt P01375)
In words: BSK_LPS_TNFa: BioMAP Diversity Plus: LPS Assay for Tumour Necrosis Factor alpha (TNFa) Biomarker Activity (AID 2283085). The settings on record: primary human HUVEC with PBMC; actives raise or lower the signal. The method in brief: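 Human umbilical vein endothelial cells co-cultured with PBMC and stimulated with LPS. TNFa was measured by ELISA 24 h after chemical dosing, fitted bidirectionally relative to DMSO.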

Read-out in assay [5]: Vascular cell adhesion molecule 1 (VCAM1), VCAM1 (gene 7412)
The experiment in a line: BSK_LPS_VCAM1: BioMAP Diversity Plus: LPS Assay for Vascular cell adhesion molecule 1 (VCAM1) Biomarker Activity (AID 2283086). The settings on record: primary human HUVEC with PBMC; actives raise or lower the signal. The method in brief:
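Human umbilical vein endothelial cells co-cultured with PBMC and stimulated with LPS; VCAM-1 measured by ELISA 24 h after dosing. Bidirectional curve fitting against DMSO baseline; cytotoxicity tracked in parallel by SRB total-protein staining.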

Read-out in another assay: CD38, CD38 (gene 952)
In words: BSK_SAg_CD38: BioMAP Diversity Plus: SAg Assay for CD38 Biomarker Activity (AID 2283087). The settings on record: primary human HUVEC with PBMC; actives raise or lower the signal. The method in brief:
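Human HUVEC plus PBMC co-culture stimulated with superantigen; CD38 measured by ELISA 24 h after chemical dosing. Fluorescence read-out, bidirectional fit against DMSO; cytotoxicity tracked in parallel by SRB and Alamar Blue.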

Read-out in the next assay: CD40, CD40 (gene 958)
The experiment in a line: BSK_SAg_CD40: BioMAP Diversity Plus: SAg Assay for CD40 Biomarker Activity (AID 2283088). The settings on record: primary human HUVEC with PBMC; actives raise or lower the signal. The gist of the method: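 HUVEC/PBMC co-culture, 24 h post-dose; CD40 by ELISA, fluorescence intensity; bidirectional fit vs DMSO negative control.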

Read-out in a further assay: CD69, CD69 (gene 969)
The experiment in a line: BSK_SAg_CD69: BioMAP Diversity Plus: SAg Assay for CD69 Biomarker Activity (AID 2283089). The settings on record: primary human HUVEC with PBMC; actives raise or lower the signal. The gist of the method: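 Values derive from bidirectional fitting relative to DMSO vehicle. Cells: umbilical vein endothelium plus peripheral blood mononuclear cells, treated 24 h before fluorescent ELISA for CD69.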

Read-out in assay [6]: Monocyte Chemoattractant Protein-1 (MCP1), CCL2 (gene 6347)
The experiment in a line: BSK_SAg_MCP1: BioMAP Diversity Plus: SAg Assay for Monocyte Chemoattractant Protein-1 (MCP1) Biomarker Activity (AID 2283090). The settings on record: primary human HUVEC with PBMC; actives raise or lower the signal. The method in brief: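 MCP-1 levels in the endothelial–PBMC SAg co-culture were quantified by ELISA at 24 h post-dosing; both increases and decreases versus DMSO scored. Cytotoxicity monitored by SRB total protein in parallel cultures.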

Read-out in assay [7]: E-selectin (Homo sapiens) (UniProt P16581)
The experiment in a line: BSK_SAg_Eselectin: BioMAP Diversity Plus: SAg Assay for Eselectin Biomarker Activity (AID 2283091). The settings on record: primary human HUVEC with PBMC; actives raise or lower the signal. The method in brief:
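E-selectin ELISA readout at 24 h post-dosing in human umbilical vein endothelial cell/PBMC co-culture; gain or loss of signal fitted relative to DMSO baseline.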

Read-out in assay [8]: Monokine induced gamma interferon (MIG), CXCL9 (gene 4283)
In words: BSK_SAg_MIG: BioMAP Diversity Plus: SAg Assay for Monokine induced gamma interferon (MIG) Biomarker Activity (AID 2283092). The settings on record: primary human HUVEC with PBMC; actives raise or lower the signal. The gist of the method:
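Values reflect bidirectional fitting of ELISA-measured MIG against DMSO vehicle, taken 24 h after dosing of a co-culture of human umbilical vein endothelial cells and peripheral blood mononuclear cells.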

Assay [9] in a line: BSK_SAg_PBMCCytotoxicity: PBMC Cytotoxicity Assessment in the BioMAP Diversity Plus: SAg Assay (AID 2283093).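 Further: PBMC viability measured as Alamar Blue reduction fluorescence at 546/580 nm; fitted both ways against DMSO so a hit may be loss or gain of signal.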 The settings on record: primary human HUVEC with PBMC. The gist of the method:
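Human umbilical vein endothelial cells co-cultured with PBMC; PBMC (75,000/well) pre-treated with compound 1 h, then activated with SEB and TSST-1 (20 ng/mL final each) for 90 h. Alamar Blue added 6 h, fluorescence 546/580 nm; bidirectional fit versus DMSO.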

Read-out in assay [10]: Interleukin-8 (IL8), CXCL8 (gene 3576)
In words: BSK_SAg_IL8: BioMAP Diversity Plus: SAg Assay for Interleukin-8 (IL8) Biomarker Activity (AID 2283094). The settings on record: primary human HUVEC with PBMC; actives raise or lower the signal. The gist of the method: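 Human umbilical vein endothelial cells co-cultured with PBMC, stimulated with superantigen; IL-8 measured by ELISA 24 h after chemical dosing. Bidirectional fitting versus DMSO; SRB staining in parallel cultures tracks cytotoxicity.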

Assay [11] in a line: BSK_SAg_Proliferation: Cell Proliferation Assessment in the BioMAP Diversity Plus: SAg Assay (AID 2283095). The settings on record: primary human HUVEC with PBMC. The method in brief: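 Human umbilical vein endothelial cells co-cultured with PBMC; sulforhodamine B total-protein staining (0.1% SRB after 10% TCA fixation, absorbance 560 nm) at 96 h in sub-confluent culture. Fitted bidirectionally against DMSO.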

A short description of assay [12]: BSK_SAg_SRB: Viability Assessment in the BioMAP Diversity Plus: SAg Assay (AID 2283096).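 Further: cells read one day after compound addition; hits may be either gain or loss of signal compared with DMSO.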 The settings on record: primary human HUVEC with PBMC. The gist of the method:
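Endothelial/PBMC primary human co-culture; compound 24 h; fix 10% TCA, stain 0.1% SRB, A560; protein content as cytotoxicity proxy; bidirectional curve fit, DMSO = baseline.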

Tumor necrosis factor (Homo sapiens), sequence (P01375 whole entry, looked up): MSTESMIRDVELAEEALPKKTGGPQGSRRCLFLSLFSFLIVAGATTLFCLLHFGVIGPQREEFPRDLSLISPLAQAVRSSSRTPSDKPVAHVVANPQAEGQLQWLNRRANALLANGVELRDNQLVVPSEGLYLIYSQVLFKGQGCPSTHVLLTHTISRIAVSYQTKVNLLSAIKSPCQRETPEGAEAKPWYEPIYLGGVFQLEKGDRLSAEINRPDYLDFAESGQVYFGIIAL
E-selectin (Homo sapiens), sequence (P16581 whole entry, looked up): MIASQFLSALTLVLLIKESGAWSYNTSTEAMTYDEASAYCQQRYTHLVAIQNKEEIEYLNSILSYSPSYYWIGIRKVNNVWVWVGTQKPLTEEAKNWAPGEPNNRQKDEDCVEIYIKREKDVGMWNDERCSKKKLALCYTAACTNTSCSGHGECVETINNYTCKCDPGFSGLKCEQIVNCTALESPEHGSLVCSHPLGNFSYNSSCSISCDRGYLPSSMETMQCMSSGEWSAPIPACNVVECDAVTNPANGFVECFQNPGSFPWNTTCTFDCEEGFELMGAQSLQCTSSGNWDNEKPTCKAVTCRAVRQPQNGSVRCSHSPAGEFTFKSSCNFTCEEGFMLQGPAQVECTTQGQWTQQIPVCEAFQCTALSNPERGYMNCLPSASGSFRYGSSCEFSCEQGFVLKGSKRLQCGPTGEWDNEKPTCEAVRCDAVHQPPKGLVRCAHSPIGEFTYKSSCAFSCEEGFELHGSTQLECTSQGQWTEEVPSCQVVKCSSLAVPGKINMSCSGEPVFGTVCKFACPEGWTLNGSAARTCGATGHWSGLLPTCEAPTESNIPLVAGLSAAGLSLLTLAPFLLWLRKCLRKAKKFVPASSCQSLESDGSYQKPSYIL

Turning to `c1ccc(C2CO2)cc1` (stereo not given), the outcome was “inactive” in [1]; “inactive” in assay [2]; “inactive” in assay [3]; “inactive” in assay [4]; “inactive” in assay [5]; “inactive” with CD38, CD38 (gene 952). In addition, the outcome with CD40, CD40 (gene 958) was “inactive”; in the assay with CD69, CD69 (gene 969), “inactive”; in assay [6] it was “inactive”; in assay [7], “inactive”; in [8], “inactive”; in assay [9], “inactive”. Further, the result in [10], in [11] and in assay [12] was inactive.
As for `CCCCCCCCOC(=O)c1ccc(C(=O)OCCCCCCCC)c(C(=O)OCCCCCCCC)c1`, the outcome in assay [1] was “inactive”; in [2], “inactive”; in [3] it was “inactive”; in assay [4], “inactive”; in assay [5] it was “inactive”; in the assay with CD38, CD38 (gene 952) it was “inactive”. Further, the outcome with CD40, CD40 (gene 958) was “inactive”; in the assay with CD69, CD69 (gene 969), “inactive”; in assay [6], “inactive”; in assay [7] it was “inactive”; in assay [8], “inactive”; in [9], “inactive”. Besides, the result in assay [10], in [11] and in assay [12] was inactive.
Turning to `CCC(C)c1ccc(O)cc1` (stereo not given), the half-maximal activity concentration (AC50) in [1] was 4.17 µM (active). Besides, the outcome in assay [2] was “inactive”; in assay [3], “inactive”; in assay [4], “inactive”; in assay [5], “inactive”; in the assay with CD38, CD38 (gene 952) it was “inactive”; with CD40, CD40 (gene 958), “inactive”. In addition, the outcome with CD69, CD69 (gene 969) was “inactive”; in assay [6], “inactive”; in [7], “inactive”; in assay [8], “inactive”; in [9], “inactive”; in assay [10] it was “inactive”. For the same compound, the result in assay [11] and in [12] was inactive.
For the compound `CN(C)c1ccc(C(=O)c2ccc(N(C)C)cc2)cc1`, the AC50 in assay [1] was 2.63 µM (active); in [5] it was 14.4 µM (active); with CD38, CD38 (gene 952), 20 µM (active); in [11], 0.578 µM (active); in assay [12] it was 14.6 µM (active). In addition, the outcome in [2] is “inactive”; in assay [3], “inactive”; in assay [4], “inactive”; in the assay with CD40, CD40 (gene 958) it was “inactive”; with CD69, CD69 (gene 969), “inactive”; in [6] it was “inactive”. Besides, the outcome in assay [7], in assay [8], in assay [9] and in [10] was inactive.
For `CCN(CC)N=O`, the outcome is “inactive” in [1]; “inactive” in assay [2]; “inactive” in assay [3]; “inactive” in [4]; “inactive” in assay [5]; “inactive” with CD38, CD38 (gene 952). Further, the outcome with CD40, CD40 (gene 958) is “inactive”; with CD69, CD69 (gene 969) it was “inactive”; in assay [6], “inactive”; in [7], “inactive”; in [8], “inactive”; in assay [9], “inactive”. Also, the outcome in assay [10], in assay [11] and in assay [12] was inactive.
Consider `c1ccc(N=Nc2ccccc2)cc1`, for which the outcome in assay [1] is “inactive”; in [2] it was “inactive”; in assay [3] it was “inactive”; in [4], “inactive”; in assay [5] it was “inactive”; with CD38, CD38 (gene 952) it was “inactive”. In addition, the outcome with CD40, CD40 (gene 958) was “inactive”; with CD69, CD69 (gene 969), “inactive”; in assay [6] it was “inactive”; in assay [7], “inactive”; in [8] it was “inactive”; in assay [9], “inactive”. Moreover, the result in assay [10], in [11] and in [12] was inactive.
Regarding `CCCSC(=O)N(CCC)CCC`, the outcome in [1] is “inactive”; in assay [2], “inactive”; in assay [3] it was “inactive”; in [4] it was “inactive”; in [5], “inactive”; with CD38, CD38 (gene 952), “inactive”. For the same compound, the outcome in the assay with CD40, CD40 (gene 958) is “inactive”; in the assay with CD69, CD69 (gene 969) it was “inactive”; in assay [6], “inactive”; in assay [7] it was “inactive”; in [8] it was “inactive”; in [9], “inactive”. Further, the outcome in [10], in assay [11] and in assay [12] was inactive.
With `C=CCc1ccc2c(c1)OCO2`, the outcome in assay [1] was “inactive”; in assay [2], “inactive”; in assay [3], “inactive”; in [4] it was “inactive”; in assay [5] it was “inactive”; with CD38, CD38 (gene 952), “inactive”. The outcome in the assay with CD40, CD40 (gene 958) was “inactive”; with CD69, CD69 (gene 969) it was “inactive”; in assay [6], “inactive”; in [7], “inactive”; in assay [8], “inactive”; in assay [9], “inactive”. Also, the outcome in [10], in [11] and in assay [12] was inactive.

For orientation: AC50 means the midpoint of the concentration-response curve, whichever way the signal moves.
